Assay results as given in PubChem BioAssay.
The source made the active and inactive calls. Unless noted, how the calls were made is not given here.

How the values were obtained:
[1] = system: Wnt5a (protein binding on small-molecule microarray); experiment: Wnt5a binders on small-molecule microarray, primary screen, biophysical, 635/667 nm fluorescence (AID 1142); conditions: 635 nm fluorescence, higher = more signal;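 further: fluorescence read at 667 nm with signal to noise per printed feature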
[2] = cell viability in Huh7 cells, primary screen, cytotoxicity control for HCV replication inhibitor project, CellTiter-Glo luminescence, basal, 48 h (AID 1143); conditions: Huh7 HCV replicon, higher = more signal, called active from +8 up or from −8 down;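 further: Huh7 hepatoma cells carrying a hepatitis C replication reporter with no stimulus; test concentration not given here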
[3] = P. aeruginosa biofilm formation inhibitors, primary screen, PAO1 strain, BacTiter-Glo luminescence, LB-PBS (AID 1144); conditions: 12 h, higher = more signal
[4] = CREB reporter modulators without forskolin, primary screen, cell-based, PC12, CRE-LacZ reporter, unstimulated (AID 1145); conditions: no forskolin, luminescence, 4.5 h, higher = more signal, called active from +8 up or from −8 down
[5] = CREB reporter modulators under forskolin, primary screen, cell-based, PC12, CRE-LacZ reporter, forskolin-stimulated (AID 1146); conditions: luminescence, 4.5 h, higher = more signal, called active from +8 up or from −8 down;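 further: PC12 cells with 6xCRE LacZ reporter stimulated by forskolin 10 µM; beta-galactosidase reporter signal reflecting CREB driven transcription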
[6] = target: Streptavidin (Streptomyces avidinii) (UniProt P22629); experiment: streptavidin binders on small-molecule microarray, primary screen, artefact control for SMM compound annotation, biophysical, 635/667 nm fluorescence (AID 1147); conditions: streptavidin binding, higher = more signal;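 further: signal reflects streptavidin binding to arrayed compounds as a control protein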
[7] = small-molecule binders of probe aInhba, primary screen, biochemical, small-molecule microarray, 635/667 nm fluorescence (AID 1148); conditions: higher = more signal;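 further: score merges 667nm spot fluorescence with signal-to-noise for antibody binding to printed compounds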
Torsin-1A (Homo sapiens) [8] = target: Torsin-1A (Homo sapiens) (UniProt O14656); experiment: torsin A binders from cell lysate, primary screen, small-molecule microarray, wild-type, 635/667 nm (AID 1149); conditions: COS7 hTOR1A-WT lysate, 635 nm fluorescence, higher = more signal
Torsin-1A (Homo sapiens) [9] = target: Torsin-1A (Homo sapiens) (UniProt O14656); experiment: small-molecule binders of mutant TOR1A in lysate, primary screen, cell lysate, small-molecule microarray, COS7 lysate, 635/667 nm fluorescence (AID 1150); conditions: COS7 hTOR1A mutant lysate, 635 nm fluorescence, higher = more signal;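 further: score pools 667 nm emission and signal to noise measuring lysate protein binding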
[10] = system: Sonic hedgehog protein (Shh); experiment: small-molecule binders of Shh protein, primary screen, biochemical, small-molecule microarray, 635/667 nm fluorescence (AID 1151); conditions: small-molecule microarray binding, 635 nm fluorescence; higher = more signal;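 further: Shh protein binding to compounds spotted on small-molecule microarray slides; score combines spot fluorescence intensity with signal-to-noise across triplicate slides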
[11] = E. coli DRC41 culture turbidity changes, primary screen, E. coli filamentation inducer project, strain DRC41, OD650, 48 h (AID 1152);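 further: E. coli MC1000 strain DRC41 lacking acrAB efflux pump and sulA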; conditions: E. coli DRC41 (acrAB sulA), higher = more signal, called active from +8 up or from −8 down
[12] = small-molecule binders of probe aLefty1, primary screen, biochemical, small-molecule microarray, 635/667 nm fluorescence (AID 1153); conditions: higher = more signal;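 further: score merges spot fluorescence with signal-to-noise ratio from the scanned slide images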
[13] = PSAC antagonists in infected red cells, primary screen, cell-based, P. falciparum Indochina, OD700, 1 h (AID 1154); conditions: P. falciparum Indochina infected RBC osmotic lysis, higher = more signal, called active from +8 up or from −8 down
[14] = PSAC antagonists in infected red cells, primary screen, cell-based, P. falciparum Indochina, OD700, 2 h (AID 1155);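 further: lysis reports solute entry through the parasite surface anion channel PSAC; channel blockers reduce lysis of infected cells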; conditions: P. falciparum Indochina infected erythrocytes, osmotic lysis OD700; higher = more signal, called active from +8 up or from −8 down
[15] = osmotic lysis modulators in infected erythrocytes, primary screen, PSAC antagonist project, cell-based, P. falciparum Indochina, OD700, 3 h (AID 1156); conditions: higher = more signal, called active from +8 up or from −8 down
[16] = PSAC antagonists in infected red cells, primary screen, cell-based, P. falciparum Indochina, OD700, 18 h (AID 1157); conditions: P. falciparum Indochina infected erythrocytes, osmotic lysis OD700, 18 h; higher = more signal, called active from +8 up or from −8 down
[17] = modulators of S6 phosphorylation in cells, primary screen, cell-based, A549, cytoblot, luminescence, serum-stimulated (AID 1158); conditions: A549 phospho-S6 cytoblot, 5 h, higher = more signal;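 further: serum-stimulated A549 lung adenocarcinoma cells; signal is phosphorylated S6 detected by cytoblot immunostaining with HRP secondary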
[18] = target: NADPH oxidase 2 (Homo sapiens) (UniProt P04839); experiment: NOX2-dependent H2O2 signal modulators, primary screen, NOX inhibitor project, cell-based, HEK293-NOX2, PMA-stimulated, Amplex Red fluorescence (AID 1159); conditions: 45 min, higher = more signal, called active from +8 up or from −8 down; further: test concentration not given here
[19] = target: NADPH oxidase 4 (Homo sapiens) (UniProt Q9NPH5); experiment: NOX4-dependent H2O2 signal modulators, primary screen, NOX inhibitor project, cell-based, HEK293-NOX4, tetracycline-induced, Amplex Red fluorescence (AID 1160); conditions: 45 min, higher = more signal, called active from +8 up or from −8 down
[20] = target: NADPH oxidase 5 (Homo sapiens) (UniProt Q96PH1); experiment: NOX5-dependent H2O2 signal modulators, primary screen, NOX inhibitor project, cell-based, HEK293-NOX5, Amplex Red fluorescence (AID 1161); conditions: HEK293-NOX5, ionomycin, 45 min, higher = more signal
Sequence of NADPH oxidase 5 (Homo sapiens) (Q96PH1 whole entry, looked up): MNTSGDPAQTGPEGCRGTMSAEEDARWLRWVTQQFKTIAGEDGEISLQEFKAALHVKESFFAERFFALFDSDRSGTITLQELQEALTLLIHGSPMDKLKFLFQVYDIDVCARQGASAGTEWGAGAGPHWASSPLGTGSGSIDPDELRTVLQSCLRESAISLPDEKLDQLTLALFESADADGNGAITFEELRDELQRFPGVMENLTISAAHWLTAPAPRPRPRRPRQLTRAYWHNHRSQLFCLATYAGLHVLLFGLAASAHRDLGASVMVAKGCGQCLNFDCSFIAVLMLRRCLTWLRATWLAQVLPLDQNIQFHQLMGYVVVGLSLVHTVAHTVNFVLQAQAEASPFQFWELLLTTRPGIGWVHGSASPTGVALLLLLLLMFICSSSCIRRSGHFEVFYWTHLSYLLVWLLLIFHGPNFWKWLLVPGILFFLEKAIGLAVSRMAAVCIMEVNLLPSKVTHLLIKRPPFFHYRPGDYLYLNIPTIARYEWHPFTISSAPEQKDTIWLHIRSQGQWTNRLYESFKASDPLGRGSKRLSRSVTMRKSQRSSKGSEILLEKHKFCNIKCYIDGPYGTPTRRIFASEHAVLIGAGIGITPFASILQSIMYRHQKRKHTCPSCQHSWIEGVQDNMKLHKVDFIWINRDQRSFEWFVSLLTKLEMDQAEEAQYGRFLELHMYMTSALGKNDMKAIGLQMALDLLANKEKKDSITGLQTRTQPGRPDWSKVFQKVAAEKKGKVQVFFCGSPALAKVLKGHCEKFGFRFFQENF

Sequence of NADPH oxidase 2 (Homo sapiens) (P04839 whole entry, looked up): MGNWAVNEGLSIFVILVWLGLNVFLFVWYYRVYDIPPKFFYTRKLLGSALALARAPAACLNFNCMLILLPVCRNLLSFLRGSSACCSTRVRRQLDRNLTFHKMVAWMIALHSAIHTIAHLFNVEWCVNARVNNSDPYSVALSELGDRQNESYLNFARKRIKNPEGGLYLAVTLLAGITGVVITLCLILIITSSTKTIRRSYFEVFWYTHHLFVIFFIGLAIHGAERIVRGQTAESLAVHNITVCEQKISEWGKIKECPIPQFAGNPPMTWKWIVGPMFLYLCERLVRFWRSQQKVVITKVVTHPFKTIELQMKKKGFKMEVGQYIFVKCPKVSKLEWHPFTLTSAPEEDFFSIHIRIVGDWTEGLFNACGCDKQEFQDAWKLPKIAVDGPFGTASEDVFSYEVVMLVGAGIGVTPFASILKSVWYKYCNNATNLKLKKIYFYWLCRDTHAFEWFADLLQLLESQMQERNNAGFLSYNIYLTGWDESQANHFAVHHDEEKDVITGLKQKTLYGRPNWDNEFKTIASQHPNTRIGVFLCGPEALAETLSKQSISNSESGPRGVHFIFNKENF
Sequence of NADPH oxidase 4 (Homo sapiens) (Q9NPH5 whole entry, looked up): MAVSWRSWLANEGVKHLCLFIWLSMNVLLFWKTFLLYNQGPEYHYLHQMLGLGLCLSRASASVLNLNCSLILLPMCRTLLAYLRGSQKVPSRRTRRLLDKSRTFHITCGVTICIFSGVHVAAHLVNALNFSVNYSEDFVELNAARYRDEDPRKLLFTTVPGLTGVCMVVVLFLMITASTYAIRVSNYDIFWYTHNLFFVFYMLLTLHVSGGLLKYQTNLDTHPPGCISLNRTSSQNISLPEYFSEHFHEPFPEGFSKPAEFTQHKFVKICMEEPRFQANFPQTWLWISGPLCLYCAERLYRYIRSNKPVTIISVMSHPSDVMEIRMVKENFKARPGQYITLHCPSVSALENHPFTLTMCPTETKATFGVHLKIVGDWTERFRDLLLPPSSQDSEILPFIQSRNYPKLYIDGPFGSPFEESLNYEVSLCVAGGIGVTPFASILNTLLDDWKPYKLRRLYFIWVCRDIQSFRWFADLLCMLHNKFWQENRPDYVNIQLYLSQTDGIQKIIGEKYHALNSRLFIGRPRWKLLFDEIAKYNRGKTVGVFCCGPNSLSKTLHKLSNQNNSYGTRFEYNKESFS
Sequence of Streptavidin (Streptomyces avidinii) (P22629 whole entry, looked up): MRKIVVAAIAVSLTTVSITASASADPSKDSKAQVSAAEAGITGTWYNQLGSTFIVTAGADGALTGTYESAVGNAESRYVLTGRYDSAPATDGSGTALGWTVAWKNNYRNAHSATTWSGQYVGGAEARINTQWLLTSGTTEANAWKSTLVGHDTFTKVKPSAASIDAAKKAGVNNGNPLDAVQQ
Sequence of Torsin-1A (Homo sapiens) (O14656 whole entry, looked up): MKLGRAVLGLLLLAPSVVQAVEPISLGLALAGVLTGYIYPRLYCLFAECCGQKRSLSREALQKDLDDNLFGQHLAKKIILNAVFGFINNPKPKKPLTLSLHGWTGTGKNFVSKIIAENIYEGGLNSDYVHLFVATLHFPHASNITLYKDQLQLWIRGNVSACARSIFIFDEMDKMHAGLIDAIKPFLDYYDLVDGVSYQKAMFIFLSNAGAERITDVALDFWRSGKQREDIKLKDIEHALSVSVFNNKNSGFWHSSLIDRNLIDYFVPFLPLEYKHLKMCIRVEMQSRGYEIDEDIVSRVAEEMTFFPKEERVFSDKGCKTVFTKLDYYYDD

Row | Compound | composite z-score [1] | z-score [2] | z-score [3] | z-score [4] | z-score [5] | composite z-score [6] | composite z-score [7] | composite z-score (Torsin-1A (Homo sapiens) [8]) | composite z-score (Torsin-1A (Homo sapiens) [9]) | composite z-score [10] | z-score [11] | composite z-score [12] | z-score [13] | z-score [14] | z-score [15] | z-score [16] | z-score [17] | z-score [18] | z-score [19] | z-score [20]
1 | CCc1oc(CC[C@@H](CO)NC(=O)NCCn2cc(C3(O)CCCCC3)nn2)c(C(=O)OC)c1C(=O)OC | 0.209 | -0.186 (inactive) | 0.73 (inactive) | 1.01 (inactive) | 1.01 (inactive) | -0.0709 | 0.174 | 1.31 | 1.11 | 2.09 | -1.26 (inactive) | 0.0768 | 25.6 (active) | 7.39 (inactive) | 0.709 (inactive) | 1.07 (inactive) | -0.524 | -1.59 (inactive) | -0.491 (inactive) | -1.14
2 | COCCn1c(C(=O)N2CCCC2)cc2c1C[C@H]1CN(C(=O)c3ccccc3)[C@@](Cc3ccc(F)cc3)(C(=O)OC)[C@@H]21 | 0.45 | -1.37 (inactive) | -0.727 (inactive) | -0.568 (inactive) | -0.442 (inactive) | 1.8 | -0.0931 | 1.42 | 2.2 | -0.554 | -1.33 (inactive) | 0.237 | 1.15 (inactive) | 0.137 (inactive) | 2.62 (inactive) | 0.642 (inactive) | -0.0267 | 0.236 (inactive) | 0.191 (inactive) | -4.43
3 | CC(C)(C)OC(=O)CC[C@@]1(C(=O)NCCN2CCOCC2)N=C(c2ccc(OCCCO)cc2)O[C@@H]1c1ccccc1N=[N+]=[N-] | 0.492 | -1.34 (inactive) | 1.45 (inactive) | 1.55 (inactive) | -0.564 (inactive) | 0.554 | 0.0614 | 1.67 | 1.43 | -0.431 | 0.0974 (inactive) | 0.266 | 31.4 (active) | 28 (active) | 3.73 (inactive) | 5.67 (inactive) | -0.249 | -2.91 (inactive) | 0.765 (inactive) | -1.73
4 | O=C1O[C@H](c2ccccc2)[C@H](c2ccccc2)N2[C@H]1[C@@H](C(=O)N1CCN(c3ncccn3)CC1)[C@]1(C(=O)Nc3ccc(C#CC4=CCCCC4)cc31)[C@H]2c1ccc(O)cc1 | -0.019 | -2.01 (inactive) | -0.134 (inactive) | 0.155 (inactive) | -0.196 (inactive) | 1.08 | -0.0448 | 0.268 | 0.839 | 1.13 | 0.635 (inactive) | 0.396 | 0.706 (inactive) | 0.574 (inactive) | -0.313 (inactive) | 1.01 (inactive) | 0.538 | 0.852 (inactive) | 0.537 (inactive) | 0.837
5 | CC1CC/C=C\[C@H]2OC34C=CCN(Cn5nnc6ccccc65)C(=O)[C@H]3N(C(CO)C(C)C)C(=O)[C@@H]4C2C(=O)O1 (stereo not given in full) | -0.347 | 0.154 (inactive) | -0.246 (inactive) | -1.03 (inactive) | -1.05 (inactive) | -0.24 | -0.159 | -1.45 | -1.12 | 0.627 | 0.532 (inactive) | 0.0956 | 2.43 (inactive) | 0.0805 (inactive) | 0.752 (inactive) | 0.527 (inactive) | -0.174 | 1.09 (inactive) | 0.134 (inactive) | 2.22
6 | COc1ccc([Si](C)(C)[C@H]2[C@H](CCO)O[C@@]3(C(=O)N(C)c4c(Br)cc(C)cc43)[C@@H]2C)cc1 | -0.0092 | -8.05 (active) | -1 (inactive) | 15.2 (active) | -3.2 (inactive) | 0.0036 | -0.0523 | 1.15 | 0.105 | 1.29 | -1.28 (inactive) | 0.0486 | 7.79 (inactive) | 1.8 (inactive) | -2.17 (inactive) | 0.987 (inactive) | 0.0508 | -1.41 (inactive) | -1.15 (inactive) | -0.777
7 | CCCCc1cn(C[C@H](Cc2ccccc2)NC(=O)N[C@H](CO)CCc2oc(C(C)=O)c(C(=O)OC)c2C(=O)OC)nn1 | 0.276 | -2.8 (inactive) | -1.09 (inactive) | 1.02 (inactive) | 0.549 (inactive) | 0.881 | -0.0448 | 0.992 | 0.454 | 1.99 | 0.135 (inactive) | 0.086 | 1.66 (inactive) | -0.983 (inactive) | 1.21 (inactive) | -0.496 (inactive) | 0.847 | -4.81 (inactive) | -2.87 (inactive) | -2.48
8 | C=CCNC(=O)[C@@H]1[C@H]2C(=O)O[C@H](c3ccccc3)[C@H](c3ccccc3)N2[C@H](c2ccc(OCCO)cc2)[C@@]12C(=O)Nc1ccc(C#CCCO)cc12 | 0.847 | -0.625 (inactive) | -0.796 (inactive) | -0.141 (inactive) | -0.118 (inactive) | 1.6 | 1.15 | 1.26 | 1.17 | 1.59 | -0.41 (inactive) | 0.656 | 7.17 (inactive) | 2.11 (inactive) | 1.14 (inactive) | 0.812 (inactive) | -0.344 | 1.67 (inactive) | 0.442 (inactive) | 0.688
9 | CCN(CC)c1ccc(N2CC=CC34O[C@@H]5/C=C\CCC(C)OC(=O)C5[C@H]3C(=O)N(C(CO)C(C)C)[C@@H]4C2=O)cc1 (stereo not given in full) | -0.443 | -0.122 (inactive) | 0.805 (inactive) | 0.337 (inactive) | 0.199 (inactive) | -0.826 | -0.108 | -0.918 | -1.32 | 0.661 | 0.295 (inactive) | 0.2 | 1.82 (inactive) | 0.585 (inactive) | 0.975 (inactive) | 0.674 (inactive) | -0.232 | 0.398 (inactive) | -0.502 (inactive) | 0.855
10 | CCOC(=O)C1=CCC(c2ccc(C)cc2)N(S(=O)(=O)c2ccc(C)cc2)C1 (stereo not given) | -0.273 | -3.23 (inactive) | 0.271 (inactive) | -0.527 (inactive) | -0.34 (inactive) | 0.841 | -0.0645 | -0.0669 | 0.121 | -0.396 | -0.792 (inactive) | 0.174 | 2.05 (inactive) | 0.901 (inactive) | -0.628 (inactive) | 0.509 (inactive) | -0.78 | 0.63 (inactive) | 0.637 (inactive) | 1.17
